The target of assay [1] is Androgen receptor (Homo sapiens) (UniProt P10275). The experiment in a line: qHTS assay for small molecule agonists of androgen receptor signaling (AID 588515; active = well fitted curve in the direction sought with a large enough effect in the signal ratio, with a control signal flat; the % refers to the signal ratio; note: % is set by controls: 0 for no effect and ±100 for the full control effect). The conditions noted are these: AR-UAS-bla HEK293, beta-lactamase ratio, agonist 16 h; stronger effect = higher value. The gist of the method: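 Stimulation of an AR-responsive β-lactamase reporter in GripTite HEK293 cells was measured after 16 h compound exposure at 37 °C, via CCF4 fluorescence after 2 h RT. EC50 from Hill fits, normalized to R1881 at 30 nM.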
(In general: qHTS replaces the single test concentration by a dilution series.)

Assay [2] has the same target. The experiment in a line: qHTS assay for small molecule antagonists of androgen receptor signaling (AID 588516; active = well fitted curve in the direction sought with a large enough effect in the signal ratio, with a control signal flat, not every such curve was filed as active; the % refers to the signal ratio; note: % is set by controls: 0 for no effect and ±100 for the full control effect). In short, it runs like this: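 Compounds tested in titration against 10 nM R1881 in AR-responsive bla reporter HEK 293 cells; CCF4 fluorescence (460/530 nm) after 16 h exposure gave IC50 and efficacy.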
Assay [3] addresses Peroxisome proliferator-activated receptor delta (Homo sapiens) (UniProt Q03181). The experiment in a line: qHTS assay for small molecule antagonists of peroxisome proliferator-activated receptor delta signaling (AID 588535; active = well fitted inhibition curve with a large enough effect in the signal ratio, with a control signal flat, not every such curve was filed as active; the % refers to the signal ratio). In short, it runs like this:
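Inhibition of PPAR-delta response element-driven beta-lactamase expression is measured in HEK293T cells exposed to a compound titration series for 18 hrs at 37 C. Half-maximal inhibition comes from Hill equation fitting.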

Assay [4] in a line: qHTS assay for small molecule agonists of retinoid X receptor alpha signaling (AID 588544). The conditions noted are these: HEK293T RXRa-UAS-bla, beta-lactamase reporter, 18 h; 530 nm emission.
A short description of assay [5]: qHTS assay for small molecule agonists of the antioxidant response element (ARE) signaling pathway (AID 651741; active = well fitted activation curve with a large enough effect in the signal ratio; the % refers to the signal ratio; note: potency is the fitted concentration of half-maximal effect; for activation: % of control where 0% means no effect). In short, it runs like this:
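Reporter: beta-lactamase under ARE, stably in HepG2. Exposure: 16 h, 37 C, compounds delivered in DMSO by pin tool after 5 h cell preincubation. Readout: FRET substrate fluorescence after 2 h at RT.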

Assay [6] can be described thus: qHTS assay for small molecule activators of the nuclear factor-kappa B (NF-kB) signaling pathway (AID 651749; active = well fitted activation curve with a large enough effect in the signal ratio; the % refers to the signal ratio; note: series mostly up to about 77 µM; % of control where 0% means no effect). The conditions noted are these: NF-kB-bla ME-180 cells, beta-lactamase FRET ratio, 16 h; activation: stronger effect = higher value. In short, it runs like this:
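Human ME-180 cervical cells with an NF-kB-bla construct; compounds added via 23 nL pin transfer, DMSO as vehicle; incubation 16 hr. Reporter activity measured by FRET disruption.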

Assay [7] addresses Glucocorticoid receptor (Homo sapiens) (UniProt P04150). The experiment in a line: qHTS assay for small molecule antagonists of glucocorticoid receptor signaling (AID 588533; active = well fitted inhibition curve with a large enough effect in the signal ratio, with a control signal flat, not every such curve was filed as active; the % refers to the signal ratio;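 note: cells stimulated with 2 nM dexamethasone as agonist; % is set by controls: 0 for no effect and ±100 for the full control effect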). In short, it runs like this: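 Antagonist-mode qHTS: compound titrations added to GRE-bla HeLa cells, then dexamethasone 2 nM final; 18 h, 37 C. CCF4 FRET fluorescence normalized to dexamethasone and DMSO; IC50 from Hill fit.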

Assay [8] is described as follows: qHTS assay for small molecule activators of the human pregnane X receptor (PXR) signaling pathway (AID 720659; call rule not given here; note: 0% is about no effect).
In assay [9] the target is Cytochrome P450 3A4 (Homo sapiens) (UniProt P08684). The experiment in a line: qHTS Assay for Inhibitors and Substrates of Cytochrome P450 3A4 (AID 884; active = well fitted curve in the direction sought with a large enough effect; an effect the other way counts as inactive or inconclusive; note: potency is the fitted concentration of half-maximal effect; nearly all actives have a fitted effect of over 50% in size). In short, it runs like this:
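Luminescent readout of luciferin produced by CYP3A4 (20 nM) dealkylation of Luciferin-PPXE, 25 uM (its KM). NADPH-driven reaction ran 60 min at RT after 10 min compound preincubation; data scaled to 57 uM ketoconazole as 100% inhibition.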

The target is the same in assay [10]. The assay is described as follows: qHTS Assay for Activators of Cytochrome P450 3A4 (AID 885; active = well fitted curve in the direction sought with a large enough effect; an effect the other way counts as inactive or inconclusive; note: nearly all actives have a fitted effect of over 65% in size). The gist of the method: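 CYP3A4 activity: Luciferin-PPXE O-dealkylation, 25uM substrate, 200mM KPO4, RT throughout. Read-out is luciferase luminescence; higher values reflect activation.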
Assay [11] can be described thus: Confirmation and Secondary Assay for Modulators of Hemoglobin Beta Chain Splicing at IVS2 654 locus (AID 910; active = well fitted curve in the direction sought with a large enough effect; an effect the other way counts as inactive or inconclusive; note: % of control where 0% means no effect). In short, it runs like this:
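HeLa cells stably carrying EGFP interrupted by mutant beta-globin IVS2-654 intron (CMV-driven) were treated with compound for 2 days at 37C; corrected splicing was scored as total peak GFP intensity per well (488 nm excitation, 500-520 nm emission).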

The nature of assay [12]: Confirmation and Secondary Assay for Modulators of Hemoglobin Beta Chain Splicing at IVS2 705 locus (AID 930; active = well fitted curve in the direction sought with a large enough effect; an effect the other way counts as inactive or inconclusive;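 note: HeLa cells stably expressing the EGFP-705 splicing reporter; GFP fluorescence per well restored by corrected splicing of the IVS2-705 intron in EGFP; series mostly up to about 46 µM; % of control where 0% means no effect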). In short, it runs like this: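 HeLa cells stably carrying EGFP interrupted by mutant beta-globin intron 2 (IVS2-705) treated 2 days at 37C with compound; 500 nM antisense PNA as control. Correct splicing read as total peak GFP intensity per well by laser-scanning cytometry.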

The target in assay [13] is Estrogen receptor (Homo sapiens) (UniProt P03372). The experiment in a line: qHTS assay for small molecule agonists of estrogen receptor alpha signaling (AID 588514).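 Note: 0% = vehicle only and 100% = reference agonist; nearly all actives have a fitted effect of over 70% in size.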 The gist of the method:
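Efficacy is expressed against 20 nM 17-beta-estradiol (100%) and DMSO basal (0%); EC50 from Hill equation. Assay: beta-lactamase reporter in ER-alpha-UAS-bla HEK 293 cells, 18 h compound incubation, CCF4 detection.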

Assay [14] concerns the target Bile acid receptor (Homo sapiens) (UniProt Q96RI1). The experiment in a line: qHTS assay for small molecule agonists of farnesoid X receptor signaling (AID 588527).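 Note: series mostly up to about 77 µM; 0% = vehicle basal and 100% = reference agonist.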 The conditions noted are these: HEK293T FXR-UAS-bla, beta-lactamase ratio, 16 h; activation: stronger effect = higher value. In short, it runs like this:
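FXR-UAS-bla HEK293T, 10% dialyzed FBS; cpds up to 92 uM titration, 16 h 37 C; CCF4 dye 2 h RT; fluorescence. Normalized to chenodeoxycholic acid 100 uM (100%) and DMSO (0%); Hill fit gives EC50, efficacy.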

The target is the same in assay [15]. The experiment in a line: qHTS assay for small molecule antagonists of farnesoid X receptor signaling (AID 588526). Note: % is set by controls: 0 for no effect and ±100 for the full control effect. The gist of the method: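 Concentration-response titrations were fitted to the Hill equation for half-maximal inhibition and maximal response, with data normalised to 50 uM chenodeoxycholic acid and DMSO control wells. Cells: FXR-UAS-bla HEK293T, dialyzed FBS.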

Records with an inconclusive call do not appear. The source made the active and inactive calls. Unless noted, calls come from the whole dose curve.

Chain of Bile acid receptor (Homo sapiens) (Q96RI1 whole entry, looked up): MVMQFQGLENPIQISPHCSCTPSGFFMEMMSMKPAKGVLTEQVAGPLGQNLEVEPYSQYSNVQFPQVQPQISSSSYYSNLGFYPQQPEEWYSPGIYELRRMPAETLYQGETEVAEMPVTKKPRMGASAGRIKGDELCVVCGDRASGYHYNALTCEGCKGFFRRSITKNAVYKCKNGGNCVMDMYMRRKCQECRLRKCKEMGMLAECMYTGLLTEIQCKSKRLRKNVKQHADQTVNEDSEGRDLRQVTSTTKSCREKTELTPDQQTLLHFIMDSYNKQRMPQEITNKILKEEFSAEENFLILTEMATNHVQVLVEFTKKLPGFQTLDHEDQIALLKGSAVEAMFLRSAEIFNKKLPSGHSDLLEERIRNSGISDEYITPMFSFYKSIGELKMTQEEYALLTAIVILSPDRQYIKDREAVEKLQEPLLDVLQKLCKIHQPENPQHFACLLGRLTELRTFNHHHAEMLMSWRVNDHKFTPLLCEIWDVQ
Chain of Glucocorticoid receptor (Homo sapiens) (P04150 whole entry, looked up): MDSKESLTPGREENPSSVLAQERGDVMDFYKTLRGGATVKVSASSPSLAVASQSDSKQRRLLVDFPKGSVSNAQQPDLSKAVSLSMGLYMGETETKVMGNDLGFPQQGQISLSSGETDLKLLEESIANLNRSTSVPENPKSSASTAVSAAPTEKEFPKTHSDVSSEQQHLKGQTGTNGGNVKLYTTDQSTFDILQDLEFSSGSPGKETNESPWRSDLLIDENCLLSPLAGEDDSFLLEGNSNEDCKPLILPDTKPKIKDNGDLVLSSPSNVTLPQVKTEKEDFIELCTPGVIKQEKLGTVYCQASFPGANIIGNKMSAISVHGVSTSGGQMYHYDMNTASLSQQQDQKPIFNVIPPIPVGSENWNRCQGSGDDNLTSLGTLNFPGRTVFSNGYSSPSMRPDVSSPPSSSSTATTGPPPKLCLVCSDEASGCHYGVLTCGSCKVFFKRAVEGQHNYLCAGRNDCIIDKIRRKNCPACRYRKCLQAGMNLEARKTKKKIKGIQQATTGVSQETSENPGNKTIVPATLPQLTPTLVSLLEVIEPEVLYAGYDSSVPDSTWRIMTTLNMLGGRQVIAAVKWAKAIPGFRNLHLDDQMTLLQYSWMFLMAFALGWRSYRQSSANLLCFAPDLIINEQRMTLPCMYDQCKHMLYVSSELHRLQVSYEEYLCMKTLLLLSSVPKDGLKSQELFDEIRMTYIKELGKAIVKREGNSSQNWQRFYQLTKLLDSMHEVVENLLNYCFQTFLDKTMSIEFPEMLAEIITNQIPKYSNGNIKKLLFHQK
Chain of Androgen receptor (Homo sapiens) (P10275 whole entry, looked up): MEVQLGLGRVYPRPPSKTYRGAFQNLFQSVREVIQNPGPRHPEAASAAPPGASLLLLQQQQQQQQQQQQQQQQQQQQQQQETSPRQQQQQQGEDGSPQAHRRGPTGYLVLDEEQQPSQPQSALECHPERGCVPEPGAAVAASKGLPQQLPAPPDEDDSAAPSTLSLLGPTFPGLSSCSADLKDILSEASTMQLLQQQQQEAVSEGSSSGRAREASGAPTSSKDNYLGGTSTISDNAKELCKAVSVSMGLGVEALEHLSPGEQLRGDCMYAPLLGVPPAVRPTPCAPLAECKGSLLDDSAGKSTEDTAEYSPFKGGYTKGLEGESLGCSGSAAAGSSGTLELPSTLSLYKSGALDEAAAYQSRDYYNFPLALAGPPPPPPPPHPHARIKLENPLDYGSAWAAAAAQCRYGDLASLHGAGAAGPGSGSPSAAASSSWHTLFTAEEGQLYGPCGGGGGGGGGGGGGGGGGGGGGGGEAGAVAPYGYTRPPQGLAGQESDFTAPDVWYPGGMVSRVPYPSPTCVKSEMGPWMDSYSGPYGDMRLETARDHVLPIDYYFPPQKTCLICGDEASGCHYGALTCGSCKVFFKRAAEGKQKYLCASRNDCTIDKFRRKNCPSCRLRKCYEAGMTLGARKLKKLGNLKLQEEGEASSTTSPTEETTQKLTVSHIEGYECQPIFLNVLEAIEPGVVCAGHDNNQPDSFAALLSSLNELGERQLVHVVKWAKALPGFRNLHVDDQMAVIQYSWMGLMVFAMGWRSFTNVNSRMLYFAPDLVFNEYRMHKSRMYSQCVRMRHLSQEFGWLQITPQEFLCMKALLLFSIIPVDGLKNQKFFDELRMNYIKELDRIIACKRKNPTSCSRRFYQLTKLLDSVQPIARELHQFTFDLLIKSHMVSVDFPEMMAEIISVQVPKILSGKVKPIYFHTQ
Chain of Estrogen receptor (Homo sapiens) (P03372 whole entry, looked up): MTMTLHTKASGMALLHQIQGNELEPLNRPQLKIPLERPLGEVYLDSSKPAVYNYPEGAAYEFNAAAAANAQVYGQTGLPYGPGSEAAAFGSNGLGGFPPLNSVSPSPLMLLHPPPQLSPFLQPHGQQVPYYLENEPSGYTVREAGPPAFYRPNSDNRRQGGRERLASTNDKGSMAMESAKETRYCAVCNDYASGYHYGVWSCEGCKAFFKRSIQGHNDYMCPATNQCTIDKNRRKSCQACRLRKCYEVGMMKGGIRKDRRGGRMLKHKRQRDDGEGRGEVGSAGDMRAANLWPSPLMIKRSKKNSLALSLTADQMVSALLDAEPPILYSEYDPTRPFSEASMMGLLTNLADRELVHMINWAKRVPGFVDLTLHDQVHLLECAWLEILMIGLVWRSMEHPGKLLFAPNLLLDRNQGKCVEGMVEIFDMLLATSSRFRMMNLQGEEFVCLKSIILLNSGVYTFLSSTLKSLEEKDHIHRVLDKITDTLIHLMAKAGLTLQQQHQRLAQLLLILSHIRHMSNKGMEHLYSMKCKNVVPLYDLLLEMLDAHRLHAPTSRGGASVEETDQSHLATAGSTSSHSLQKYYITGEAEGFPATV
Chain of Peroxisome proliferator-activated receptor delta (Homo sapiens) (Q03181 whole entry, looked up): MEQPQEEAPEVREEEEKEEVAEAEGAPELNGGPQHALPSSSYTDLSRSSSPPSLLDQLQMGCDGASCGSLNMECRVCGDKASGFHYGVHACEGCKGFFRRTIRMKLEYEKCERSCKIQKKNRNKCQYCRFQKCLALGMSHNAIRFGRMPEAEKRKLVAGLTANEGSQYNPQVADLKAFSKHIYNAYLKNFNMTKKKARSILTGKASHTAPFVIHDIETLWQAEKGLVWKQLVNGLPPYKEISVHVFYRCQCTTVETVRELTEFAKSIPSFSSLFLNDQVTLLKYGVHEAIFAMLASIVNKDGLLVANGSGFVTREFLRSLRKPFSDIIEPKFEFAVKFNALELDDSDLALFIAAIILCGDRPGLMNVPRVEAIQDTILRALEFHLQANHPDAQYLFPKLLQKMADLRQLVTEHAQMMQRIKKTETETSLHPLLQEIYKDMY
Chain of Cytochrome P450 3A4 (Homo sapiens) (P08684 whole entry, looked up): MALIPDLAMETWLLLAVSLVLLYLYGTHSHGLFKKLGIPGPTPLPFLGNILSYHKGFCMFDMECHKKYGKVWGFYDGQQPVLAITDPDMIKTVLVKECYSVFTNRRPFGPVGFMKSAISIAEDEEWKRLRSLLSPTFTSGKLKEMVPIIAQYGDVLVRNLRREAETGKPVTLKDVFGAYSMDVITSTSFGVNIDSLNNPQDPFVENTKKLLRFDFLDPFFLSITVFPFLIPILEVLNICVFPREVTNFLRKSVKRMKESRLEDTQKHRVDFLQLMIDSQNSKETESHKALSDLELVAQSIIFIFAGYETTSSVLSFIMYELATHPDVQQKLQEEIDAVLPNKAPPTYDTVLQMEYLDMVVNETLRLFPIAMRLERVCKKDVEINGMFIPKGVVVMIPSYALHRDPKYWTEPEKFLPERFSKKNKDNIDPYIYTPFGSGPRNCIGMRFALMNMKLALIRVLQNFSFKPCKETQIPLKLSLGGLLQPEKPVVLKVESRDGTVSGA

For the compound `Cc1ccccc1CO[C@@H]1C[C@@]2(C(C)C)CC[C@]1(C)O2`, the activation in assay [1] is -0.477% (inactive); in assay [6], -3.81% (inactive). Also, the Potency entry in assay [2], in assay [3] and in assay [5] was “inactive” throughout. Moreover, the max response in assay [4] was found to be 4.66%.

In the case of `CCC[CH2][Sn](=[O])[CH2]CCC`, the activation in assay [1] was 0.348% (inactive); in assay [6], -1.97% (inactive). For the same compound, the Potency result in assay [2], in assay [7], in assay [3] and in [5] was “inactive” each time. In addition, the max response in assay [4] is -5.73%. The outcome in assay [8] was inactive.

`CCOP(=S)(OCC)SCn1c(=O)oc2cc(Cl)ccc21`: the Potency in assay [9] is 0.794 µM (active); in assay [5], 27.3 µM (active). Moreover, the Potency result in [10], in assay [11], in assay [13] and in [7] was “inactive” each time. Further, in [12], the result was inactive. For the same compound, the activation in assay [14] was -2.19% (inactive).

For the compound `CC1=C(C(=O)Nc2ccccc2)S(=O)(=O)CCO1`, the Potency entry in assay [13] was “inactive”. In assay [14], the activation was -2.72% (inactive). Also, the Potency in assay [5] is 8.63 µM (active). In assay [8], the result was inactive.

Turning to `CNP(=O)(OC)Oc1ccc(C(C)(C)C)cc1Cl` (stereo unspecified), the Potency result in assay [13] and in assay [3] was “inactive” throughout. Also, in assay [4], the max response turned out to be 10.3%. In addition, in assay [5], the Potency was 61.1 µM (active). In assay [6], the activation was 1.2% (inactive).

Regarding `CC(C)[C@@H](Nc1ccc(C(F)(F)F)cc1Cl)C(=O)OC(C#N)c1cccc(Oc2ccccc2)c1` (stereo partly specified), the Potency entry in assay [13] and in assay [7] was “inactive” each time.

Turning to `ClC1=C(Cl)C2(Cl)C3C4OC4C(Cl)C3C1(Cl)C2(Cl)Cl` (stereo unspecified), the Potency result in assay [13], in assay [7] and in [3] was “inactive” throughout. Moreover, the max response in assay [4] is 2.4%. Further, in [6], the activation was 4.48% (inactive).

Consider `C[N+]1(C)CCCCC1`, for which, in [1], the activation was 4.04% (inactive). Besides, the Potency entry in assay [2] and in assay [3] was “inactive” in each case. Moreover, in [8], the call was inactive.

Consider `COc1cc(OC)nc(NC(=O)NS(=O)(=O)c2cc(NC=O)ccc2C(=O)N(C)C)n1`, for which the activation in assay [1] was 1.85% (inactive); in assay [14], -1.24% (inactive); in assay [6] it was 1.99% (inactive). Also, the Potency entry in assay [2], in assay [15], in assay [7] and in assay [3] was “inactive” each time. Also, the max response in assay [4] is -3.56%. Besides, the compound was called inactive in [8].

On to `CCOP(=O)(OCC)OP(=O)(OCC)OCC`, for which the figures for the activation in [1], in assay [14] and in [6] were 5.85% (inactive), 2.91% (inactive) and -0.353% (inactive), respectively. In addition, the Potency result in assay [2], in assay [15], in assay [3] and in [5] was “inactive” in each case. Further, in [4], the max response was -12.7%.

Turning to `CCNc1nc(NC(C)C)nc(SC)n1`, the activation in [1] is -1.4% (inactive); in assay [6] it was -1.51% (inactive). For the same compound, the Potency result in [2], in [3] and in [5] was “inactive” throughout. The max response in assay [4] is -4.47%.

On to `C#CCN1C(=O)COc2cc(F)c(N3C(=O)C4=C(CCCC4)C3=O)cc21`, for which the activation in [1] was 8.69% (inactive). Besides, the Potency result in [2] and in [7] was “inactive” each time. The max response in assay [4] was -8.78%. Also, in assay [8], the result was inactive.

For `CCC(C)(C)c1cc(-n2nc3ccccc3n2)c(O)c(C(C)(C)CC)c1`, the activation in assay [1] is 3.42% (inactive); in assay [6], -0.182% (inactive). The Potency result in assay [2] and in assay [3] was “inactive” throughout. Besides, in assay [4], the max response is -3.41%. For the same compound, the Potency in assay [5] was 30.6 µM (active). Further, the compound was classed as inactive in assay [8].

Regarding `COC(=O)N(C(=O)N1COC2(C(=O)OC)Cc3cc(Cl)ccc3C2=N1)c1ccc(OC(F)(F)F)cc1` (stereo unspecified), the Potency result in [13] and in [3] was “inactive” in each case.

`CC1(C)[C@H](C=C(Cl)Cl)[C@H]1C(=O)O[C@H](C#N)c1ccc(F)c(Oc2ccccc2)c1`: the Potency result in [13], in [7] and in assay [3] was “inactive” throughout. Besides, the activation in [6] was 4.2% (inactive).

As to `O=S(=O)(c1ccc(Cl)cc1)c1cc(Cl)c(Cl)cc1Cl`, the Potency result in assay [13] and in [7] was “inactive” each time. For the same compound, the values for the activation in assay [14] and in assay [6] were 3.42% (inactive) and 1.59% (inactive), respectively. In assay [5], the Potency was 27.3 µM (active).

Regarding `ClC1=C(Cl)[C@@]2(Cl)[C@H]3C[C@@H](Cl)[C@H](Cl)[C@H]3[C@@]1(Cl)C2(Cl)Cl`, the activation in [1] was -0.104% (inactive); in [14], -1.23% (inactive). For the same compound, the Potency entry in assay [2] is “inactive”. The Potency in assay [5] is 24.3 µM (active).

Consider `N#CCNC(=O)c1cnccc1C(F)(F)F`, for which the activation was 4.4% (inactive) in assay [1] and -0.0822% (inactive) in [14]. For the same compound, the Potency entry in assay [2], in assay [15], in [7], in assay [3] and in assay [5] was “inactive” throughout. In addition, in assay [4], the max response is -4.19%. Also, the call in assay [8] was inactive.

(Values after PubChem BioAssay (NCATS).)
